# The list is not random: actives were taken first. Their share in the collection is about 21%.
# NS1 inh = influenza NS1 inhibition. Potency, µM (highest dose often 46.1 µM), without a hit: at the top dose activity, positive = more growth. AID 2326. actives 0.4% (n = 270,000); further: potency means the concentration at half of the fitted maximal effect; actives are rising curves; nearly all actives have a fitted effect of over 50% in size
#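 Compounds were scored for reversing the slow growth caused by influenza A NS1 in S. cerevisiae, measured by optical density at 600 nm. Assay medium contained 2% galactose at pH 6.0; NS1-free yeast of the same strain were the positive control.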
# Pf growth 96h = P. falciparum growth inhibition at 96 hour, primary screen for plastid delayed-death inhibitors | P. falciparum luciferase reporter growth, 96 h | AID 504834 | Potency, µM (doses to about 28.7 µM), for inactives: at the top dose activity change, negative = inhibition, actives largely listed as inhibitors | actives 6.9% (n = 320,000); active means well fitted inhibition curve with a large enough effect; inconclusive means small, poorly fitted or top-dose-only effect, or another doubt; inactive means no such curve, though single readings can be large or run the other way; further: potency means the concentration at half of the fitted maximal effect; on the % scale 0 is the no-effect control and ±100 the full control effect
#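 Infected RBCs, 2% Hct / 0.05% parasitemia final; luciferase-reporter P. falciparum; cpd 96 h, 37 C, 5% CO2; luciferase detection reagent; luminescence.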
# Cycloheximide cs = affects cycloheximide protein synthesis inhibition readout, counter-screen | max response, % | actives 12% (n = 300,000) | cell reporter, cycloheximide protein synthesis inhibition counterscreen | AID 2314; in the data active means max response mostly above about 13%, no sharp cut-off; inactive means mostly below about 14%; further: read at 38.3 µM for the half of the compounds with a filed dose; 0% is about no effect
# SARS PLP yeast = inhibitors of SARS-CoV papain-like protease in yeast | S. cerevisiae expressing SARS-CoV PLpro, growth rescue | Potency, µM (titrated, usually from 32.9 µM), without a hit: top-dose activity, positive = growth rescue, actives largely listed as activators | actives 0.19% (n = 330,000) | AID 485353; further: potency means the concentration at half of the fitted maximal effect; 0% is about no effect; nearly all actives have a fitted effect of over 55% in size
# Pf growth 48h = P. falciparum growth inhibition at 48 hours (one generation); P. falciparum luciferase growth in erythrocytes, 48 h; Potency, µM (titrated, usually from 28.7 µM), for the others: at the top dose activity change, negative = inhibition, hits mostly inhibitors; actives 5.9% (n = 310,000); active means well fitted inhibition curve with a large enough effect; inconclusive means small, poorly fitted or top-dose-only effect, or another doubt; inactive means no such curve, though single readings can be large or run the other way; further: potency means the concentration at half of the fitted maximal effect; on the % scale 0 is the no-effect control and ±100 the full control effect
#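 Here the parasites carry a stable luciferase gene and grow inside erythrocytes in Albumax-based RPMI medium with compound for one erythrocytic cycle. Activity is scored as loss of luminescent signal.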
# Shiga inhibitor = blocks Shiga toxin action in Vero cells; Vero cells, Shiga toxin protein synthesis inhibition reporter; inhibition, % at 38.7 µM; actives 9.2% (n = 290,000); in the data active means inhibition mostly above about 28%, no sharp cut-off; inactive means mostly below about 43%; further: 0% is about no effect
# Active calls of the source: *; ? = inconclusive; · = no result given; [ ] = another dose, or the depositor's remark. Unless noted, the call rests on the fitted dose curve.
SMILES,NS1 inh,Pf growth 96h,Cycloheximide cs,SARS PLP yeast,Pf growth 48h,Shiga inhibitor
CCCNC(=O)c1ccccc1NC(=O)c1ccc(CSc2ccccc2)cc1,-33.2%,?,16.6*,-26.5%,13.1µM*,25.9*
CCCCCn1nc(C)c(/C=N/NC(=O)c2ccoc2C)c1C,-10.1%,-27.8%,40.5*,-11.9%,37.1%,67.9*
CCCCC(=O)Nc1nc2c(s1)COc1ccccc1-2,14.9%,1.1%,37.7*,-9.0%,41.8%,42.5*
Cc1ccc(Cc2cc(C)n[nH]c2=O)cc1,3.4%,10.7%,-2.6,-0.6%,-20.1%,-3.4
CC(C)c1ccc(OCc2cccc(C(=O)N/N=C/c3cccnc3)c2)cc1,11.3%,129.5%,133.1*,-4.6%,277.7%,164.0*
COc1ccc(CN2CCNC(=O)C2CC(=O)N(C)Cc2nccs2)cc1OC (stereo not given),-4.4%,9.28µM*,-3.0,-3.0%,-8.4%,-2.8
O=C(c1ccccc1)c1c(O)cc(-c2ccccc2)oc1=O,-19.9%,1.6%,5.0,-13.1%,-8.9%,7.5
O=C(c1cccc(S(=O)(=O)N2CCc3ccccc32)c1)N1CCc2ccccc2C1,·,31.1%,·,-2.8%,-6.8%,·
COc1cccc(NC(=O)Cn2nnc(C(=O)Nc3ccccc3)c2N)c1,-1.7%,?,-2.6,-2.5%,?,4.1
Cc1cccc(NC(=O)N2C3CCCC2CC(NC(=O)C(C)(C)C)C3)c1 (stereo not given),11.1%,?,-1.2,7.3%,-23.6%,-12.3
Nc1nc2c(ncn2[C@@H]2O[C@H](CO)[C@@H](O)[C@@H]2O)c(=[SH+])[nH]1.O=[N+]([O-])c1ccc(O)[c]([Hg])c1,-5.6%,·,·,·,·,·
CC(O)CNCCCCOc1ccc(OCc2ccccc2)cc1 (stereo not given),0.8%,?,23.9*,-0.2%,?,74.8*
COc1ccc(N(C(=O)c2cccc(OC)c2OC)C2C=CS(=O)(=O)C2)cc1 (stereo not given),-8.6%,2.33µM*,7.9,2.0%,35.2%,-13.0
c1ccc(-c2nnc(SCc3nc4ccccc4[nH]3)n2Cc2ccco2)cc1,1.0%,0.7%,6.4,13.0%,-4.5%,-5.5
Cc1ccc(Cn2c(=N)c(C(=O)NCCN3CCOCC3)cc3c(=O)n4ccccc4nc32)cc1,-2.0%,?,-1.8,-7.3%,?,-1.1
CNC(=O)c1cc2c(s1)-c1ccccc1CC2,-31.3%,28.9%,48.8*,-4.3%,46.6%,99.8*
Cc1ccc(Cl)cc1Nc1nc(-c2sc(NC(=O)c3ccccc3)nc2C)cs1,20.7%,2.62µM*,11.5,2.8%,2.08µM*,38.1
CCc1cc(=O)oc2cc(OCC(=O)N(CC)CC)c(Cl)cc12,-1.5%,10.4µM*,4.9,17.0%,·,3.2
O=C(c1nc2ccccn2c1CNCCOc1cccnc1)N1CCOCC1,5.1%,?,-1.7,-1.2%,17.6%,17.6
COC(=O)[C@@]1(Cc2ccc(OC)cc2)[C@@H]2[C@@H](CC(=O)[C@H]2CC(=O)C(=O)N(C)C)CN1C(=O)c1ccccc1,-13.8%,?,-4.4,2.8%,?,-19.1
Cc1ccc(NC(=S)N2CCCC(c3nc4ccccc4[nH]3)C2)cc1 (stereo not given),1.9%,-14.0%,6.9,-1.5%,-18.0%,-7.0
COc1cc(C(=O)N/N=C/c2ccc(OC(=O)c3cccc(C)c3)cc2)ccc1O,15.5%,?,11.1,-0.6%,?,2.8
COc1ccc(-c2nc3ccccn3c2NC2CCCCC2)cc1SC1CCCCC1,·,?,·,-1.4%,11.7µM*,·
Cc1nn(CCc2nc(-c3ccco3)cs2)c2[nH]c(=O)cc(C(F)(F)F)c12,-76.2%,9.28µM*,-1.1,2.4%,·,5.4
O=C(NCCc1ccc(F)cc1)Nc1ccc2c(c1)OCO2,-3.6%,3.2%,48.0*,-0.8%,134.2%,58.0*
SMILES,NS1 inh,Pf growth 96h,Cycloheximide cs,SARS PLP yeast,Pf growth 48h,Shiga inhibitor
O=C(NCC1CCN(Cc2ccc(Cl)cc2)CC1)C1CCCN(c2ncnc3c2nc2n3CCCCC2)C1 (stereo not given),-1.4%,2.7%,-1.5,0.2%,11.7µM*,12.7
C=C(C)Cn1c(N2CC(C)CC(C)C2)nc2c1c(=O)[nH]c(=O)n2C (stereo not given),4.5%,?,-2.4,0.4%,-0.3%,7.2
O=C(Cc1ccc(F)cc1)N/N=C/c1ccc(-c2ccc(Cl)c(C(=O)O)c2)o1,·,1.8%,-1.6,0.6%,-2.1%,1.8
Cc1ccc(-c2noc(CSc3nc(N)cc(N)n3)n2)cc1,9.4%,-24.3%,52.7*,-6.8%,250.4%,87.3*
Cc1cc(C)n(S(=O)(=O)c2ccc(Cl)c(Cl)c2Cl)n1,-42.4%,?,-3.3,-9.6%,-10.0%,-7.0
CSc1cccc(NC(=O)c2nnn(Cc3ccccc3)c2N)c1,-11.2%,16.6%,16.7,-2.6%,9.28µM*,61.1
O=C(NC(NC(=S)Nc1ccccc1C(=O)O)C(Cl)(Cl)Cl)c1ccco1 (stereo not given),1.8%,-30.1%,31.2*,6.1%,-2.5%,45.1*
Cc1ccc(C(=O)N2CCN(c3ccc(NC(=S)NC(=O)c4cccs4)cc3)CC2)cc1,18.4%,-14.7%,-2.2,1.2%,?,12.7
Cc1cc(OCCCCCNCCO)cc(C)c1Cl,-13.8%,13.1µM*,1.1,-6.5%,·,-8.9
Cc1c(Cl)cccc1NC(=O)NN1CCN(C)CC1,2.8%,-23.3%,9.8,-1.0%,10.5%,14.9
O=c1oc2ccccc2cc1-c1nc2c(s1)CCCC2,-2.7%,163.7%,31.2*,-8.2%,279.1%,56.0*
N#CC(C#N)=Cc1ccc(OC(=O)c2ccccn2)cc1,-20.5%,30.0%,9.0,-20.6%,10.3%,17.3
c1ccc(-n2ncc3c(N4CCCCC4)ncnc32)cc1,-109.3%,125.3%,13.1,-23.4%,·,-7.1
Cc1ccc(C)c(NC(=S)N2CCN(S(C)(=O)=O)CC2)c1,8.3%,20.3%,8.5,-1.1%,6.1%,-5.1
COCCN1C(=O)/C(=C/c2ccc(N3CCCC3)cc2C)SC1=S,2.5%,115.7%,-1.5,0.7%,27.1%,-11.9
O=C(N/N=C\c1ccc(-c2cccc(Cl)c2)o1)C(=O)NC1CCCC1,-3.3%,20.1%,-1.2,0.0%,1.2%,32.0
CCCc1ccc(OCc2ccccc2)c2c(=O)cc(C(=O)OCC)oc12,5.3%,33.6%,-2.6,0.9%,-2.4%,2.9
C[C@@H](/C=C/c1ccc2ccccc2c1)C1COC(=O)C[C@H]1O (stereo not given in full),·,·,-0.2,·,·,-1.8
CC1(C(=O)NCCCNc2ncc(C(F)(F)F)cc2Cl)C=CCN1C(=O)c1ccccc1 (stereo not given),2.3%,-22.0%,15.9,0.0%,0.0%,14.8
CCCCC(=O)NC(c1ccccc1Cl)c1ccc2cccnc2c1O (stereo not given),-71.3%,119.9%,-1.9,?,2.33µM*,6.5
CCOC(=O)C1CCCN(C(=O)c2ccc3nc(-c4ccccc4)c(-c4ccccc4)nc3c2)C1 (stereo not given),14.0%,13.1µM*,10.5,1.0%,?,-6.7
C[n+]1cn(Cc2ccc(C#N)cc2)c2ccccc21,0.3%,?,6.7,-0.4%,-34.9%,-7.3

# Bioassay records deposited in PubChem by National Center for Advancing Translational Sciences (NCATS).
